Source: PubChem
An excerpt weighted towards active compounds, which were near 2.4% of everything screened.
D2 antag: D2 dopamine receptor (human) antagonism. P14416. HEK293 TREx D2 cells, calcium flux, dopamine EC80. inhibition, % at 10 µM. 340,000 tested, 2% active. AID 485344; in the data active = inhibition above about 30%; inactive = below that, where a call was filed
Target sequence (P14416 whole entry, looked up): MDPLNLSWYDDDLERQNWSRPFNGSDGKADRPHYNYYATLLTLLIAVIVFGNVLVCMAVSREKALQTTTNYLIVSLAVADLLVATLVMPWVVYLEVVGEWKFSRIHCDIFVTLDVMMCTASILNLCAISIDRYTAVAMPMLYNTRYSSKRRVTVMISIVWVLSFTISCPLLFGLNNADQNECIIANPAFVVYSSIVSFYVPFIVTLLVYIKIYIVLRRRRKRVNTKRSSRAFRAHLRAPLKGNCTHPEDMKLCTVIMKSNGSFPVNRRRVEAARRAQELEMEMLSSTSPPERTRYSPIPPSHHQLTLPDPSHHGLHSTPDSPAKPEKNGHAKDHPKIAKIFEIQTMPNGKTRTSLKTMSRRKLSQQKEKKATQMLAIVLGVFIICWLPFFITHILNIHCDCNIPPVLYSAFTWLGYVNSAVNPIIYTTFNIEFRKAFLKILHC
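Tetracycline-induced HEK293 TREx cells expressing D2 receptor forced-coupled to calcium signalling, loaded with no-wash calcium dye. Compounds added and calcium flux read 180 s, then dopamine added at EC80 and read a further 180 s.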
D2 PAM-1: positively modulates the human D2 dopamine receptor allosterically | HEK293 T-REx D2, calcium flux, EC20 dopamine potentiation | 340,000 tested, 0.34% active | AID 485347 | potentiation, % at 10 µM;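 active = potentiation over 3 SD above the plate norm, cut at about 30% in these data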
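Tetracycline-induced Hek293 Trex D2 cells, force-coupled to calcium, loaded with no-wash calcium dye. Compound added with 180 s kinetic read for agonism, then EC20 dopamine and a further 180 s read for potentiation.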
D2 PAM-2: potentiates the human D2 dopamine receptor allosterically. P14416. DiscoveRx D2 beta-arrestin cells, luminescence, 90 min; 100% = 57 uM dopamine signal. potentiation, % (test concentration not listed). 360,000 tested, 0.23% active; in the data active = potentiation above about 50%; inconclusive = mostly about 30% to 49%
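PathHunter D2 cells, attached overnight at 37 deg C, received compound in DMSO plus dopamine at EC20 (50 nM final) for 90 min at 37 deg C. Beta-arrestin recruitment was read as luminescence after 1 h with detection reagent at ambient temperature.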
D2 ag-1: human D2 receptor agonism in beta-arrestin assay | P14416 | DiscoveRx PathHunter D2 beta-arrestin, luminescence, 90 min; 100% = 57 uM dopamine signal | activation, % (no concentration beside the values) | 360,000 tested, 0.084% active | AID 624465; in the data active = activation above about 40%; inconclusive = between about 15% and that limit
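Agonist mode: compounds alone added to overnight-plated D2 PathHunter cells for 90 min at 37 C, with 57 uM final dopamine (EC100) defining full response. Beta-arrestin recruitment detected by chemiluminescent reagent, read after 1 h at ambient temperature.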
D2 ag-2: D2 dopamine receptor (human) agonism | P14416 | HEK293 T-REx D2 cells, calcium flux agonist mode | activation, % at 2 µM | 340,000 tested, 0.53% active;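 active = activation over 3 SD above normal in the single-dose calcium agonist read, cut at about 30% in these data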
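In this primary screen, compounds producing a positive calcium signal within 180 s of addition to tetracycline-induced, force-coupled HEK293 Trex D2 cells are flagged; cells are dye-loaded with a no-wash calcium kit beforehand.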
Of the large screens only hits and unclear results are named; the others gave an inactive call.

COc1ccccc1N1CCN(CCCOc2ccc(F)cc2)CC1	D2 antag 89.3
CCOc1cc(N2CCOCC2)c(OCC)cc1NC(=O)CSc1ncccn1	none
Cc1ccc(C)c(CNC(=O)CCn2cccn2)c1	none (no result: D2 antag, D2 PAM-2, D2 ag-1)
Cc1cc(C)c(N=Cc2c(O)n(-c3nccs3)c(=O)c3ccccc23)c(C)c1	D2 antag 41
O=C(Nc1cccc(Cl)c1)c1nc[nH]c1C(=O)N1CCc2ccccc2C1	D2 antag 56
CCCC1CCc2c(sc(NC(=O)OCC)c2C#N)C1 (configuration not stated)	D2 PAM-1 34 (no result: D2 antag)
CCCn1c(C(=O)OC)cc2c1ccn2-c1ccc(F)cc1	D2 PAM-1 32
O=C(Nc1ccc(Cl)c([N+](=O)[O-])c1)ONC1=NCCCCC1	D2 PAM-2 54, D2 ag-1 inconclusive (no result: D2 antag, D2 PAM-1, D2 ag-2)
CCN1C(=O)[C@H]2[C@@H](c3ccc(OC)cc3)N[C@]3(CCCN(Cc4ccc(C)cc4)C3=O)[C@H]2C1=O	none (no result: D2 antag, D2 PAM-1, D2 ag-2)
COc1ccc(-c2cc3ccccc3oc2=O)cc1NC(=O)c1ccc(Br)o1	none
O=C(NCc1cccnc1)c1ccc(-c2cccc(Cl)c2Cl)o1	D2 antag 59
CCOc1ccc(-n2c(=O)c3c4c(sc3n(CC(=O)NC(C)CC)c2=O)CCCC4)cc1 (configuration not stated)	none (no result: D2 antag, D2 PAM-2, D2 ag-1)
O=C(Nc1nccs1)c1ccc(Cl)c([N+](=O)[O-])c1	none
